CHX counter: counter-screen hit for Shiga toxin inhibitors, cycloheximide; cell reporter, cycloheximide protein synthesis inhibition counterscreen; max response, %; 300,000 tested, 12% active; AID 2314; in the data active = max response mostly above about 13%, no sharp cut-off; inactive = mostly below about 14%; note: read at 38.3 µM for the half of the compounds with a filed dose; 0% is about no effect
Shiga toxin inh: Shiga toxin inhibition; Vero cells, Shiga toxin protein synthesis inhibition reporter; inhibition, % at 38.7 µM; 290,000 tested, 9.2% active; AID 2315; in the data active = inhibition mostly above about 28%, no sharp cut-off; inactive = mostly below about 43%; note: 0% is about no effect
MARV entry inh: Marburg virus entry inhibition. Potency, µM (series often up to 37.8 µM), without a hit: top-dose activity change, negative = inhibition, most hits filed as inhibitors. 300,000 tested, 1.8% active. Marburg virus pseudotyped entry inhibition, cell reporter; calls by dose curve; tested in HEK293 cells; note: potency is the fitted concentration of half-maximal effect; % is set by controls: 0 for no effect and ±100 for the full control effect
AMA1-RON2 inh: inhibitors of Plasmodium falciparum AMA1-RON2 interaction; AlphaScreen AMA1-biotinylated RON2 peptide binding; Potency, µM (top dose mostly 58.2 µM), for inactives: at the highest dose activity change, negative = inhibition, most hits filed as inhibitors; 360,000 tested, 0.2% active; active = well fitted inhibition curve with a large enough effect; inconclusive = small, poorly fitted or top-dose-only effect; inactive = no such curve, though single readings can be large or run the other way;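 note: potency is the fitted concentration of half-maximal effect; 0% = vehicle wells and -100% = peptide control; nearly all actives have a fitted effect of over 45% in size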
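AMA1 (3D7) with his tag at 25 nM final met compounds first, then biotinylated RON2 peptide at 25 nM; detection used donor plus acceptor beads, 10 µg/mL apiece, read by AlphaScreen after 30 min at room temperature.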
LASV entry inh: blocks Lassa virus binding to or entry into cells. Lassa virus pseudotype entry inhibition, cell reporter. Potency, µM (titrated, usually from 37.9 µM), for the others: top-dose activity change, negative = inhibition, hits mostly inhibitors. 300,000 tested, 1.2% active; calls by dose curve; tested in HEK293 cells; note: potency is the fitted concentration of half-maximal effect; % is set by controls: 0 for no effect and ±100 for the full control effect; nearly all actives have a fitted effect of over 50% in size
* = called active by the depositor; ! = not confirmed by another sample; [ ] = dose if it differs, or a comment. The entries come from a sample that favours hits as a whole.

Results for O=C(Nc1ccccn1)c1ccc(Cl)c([N+](=O)[O-])c1 ?
CHX counter: 20*; Shiga toxin inh: 64*; MARV entry inh: 1%[46.1 µM]; AMA1-RON2 inh: -9%; LASV entry inh: 0%[46.1 µM]

What do the screens show for `Cc1ccc(NC(=S)NC2CCCCC2)cc1S(=O)(=O)N(C)C`?
CHX counter: 32*; Shiga toxin inh: 125*; MARV entry inh: inconclusive; AMA1-RON2 inh: 2%; LASV entry inh: inconclusive

What do the screens show for `Cc1ccc2c(c1)sc[n+]2Cc1ccccc1`?
CHX counter: 42*; Shiga toxin inh: 82*; MARV entry inh: inconclusive; AMA1-RON2 inh: inconclusive; LASV entry inh: 14%

How did Cc1cc(C)nc(Oc2ccc(Br)cc2)n1 do in these assays?
CHX counter: 3; Shiga toxin inh: -1; AMA1-RON2 inh: 18%

How did Cc1nonc1C1CCCN1C(=O)c1cc(COc2ccc(F)cc2F)on1 (stereo not given) do in these assays?
CHX counter: 41*; Shiga toxin inh: 103*; MARV entry inh: -15%[46.1 µM]; AMA1-RON2 inh: -8%; LASV entry inh: -18%

How did CCOC(=O)Cc1csc(NC(=O)c2ccc(F)cc2)n1 do in these assays?
CHX counter: 7; Shiga toxin inh: 8; AMA1-RON2 inh: -11%

What do the screens show for `Cc1nc(-c2ccccc2)sc1C1(C)CC(c2ccc([N+](=O)[O-])cc2)=NO1` (stereo not given)?
CHX counter: -3; Shiga toxin inh: -2; AMA1-RON2 inh: -23%

Results for CC(C)(C)NC(=O)NCCc1ccccc1 ?
CHX counter: 36*; Shiga toxin inh: 59*; MARV entry inh: inconclusive; AMA1-RON2 inh: -2%; LASV entry inh: 12%[46.1 µM]

What do the screens show for `COc1ccc(Cl)cc1NC(=O)c1noc2c1CCCC2`?
CHX counter: 19*; Shiga toxin inh: 51*; AMA1-RON2 inh: -1%

How did COc1c(Cl)cnn(-c2ccc(Cl)c(Cl)c2)c1=O do in these assays?
CHX counter: 17; Shiga toxin inh: 35; MARV entry inh: inconclusive; AMA1-RON2 inh: 41%; LASV entry inh: 3%[46.1 µM]

What do the screens show for `Cc1cc(C)nc(Nc2nc3ccccc3o2)n1`?
CHX counter: 27*; Shiga toxin inh: 45*; MARV entry inh: -1%[46.1 µM]; AMA1-RON2 inh: 26%; LASV entry inh: -20%

Results for O=C(CCN1C(=O)S/C(=C\c2ccccc2)C1=O)N1CCCCC1 ?
CHX counter: 27*; Shiga toxin inh: 75*; MARV entry inh: inconclusive; AMA1-RON2 inh: -4%; LASV entry inh: 4%[46.1 µM]

Results for CC(C)(C)C(=O)Nc1ccccc1C(=O)Nc1cccnc1 ?
CHX counter: -3; Shiga toxin inh: 15; MARV entry inh: 3%; AMA1-RON2 inh: 3%; LASV entry inh: 18%

What do the screens show for `CCC(C)Cn1c(/C=C/c2ccccc2)nc2ccccc21` (stereo not given)?
MARV entry inh: inconclusive; LASV entry inh: 1%[46.1 µM]

Results for COc1cc(CCC(=O)N2CCN(c3ncccn3)CC2)cc(OC)c1OC ?
CHX counter: -1; Shiga toxin inh: 1; MARV entry inh: 1%[46.1 µM]; AMA1-RON2 inh: 3%; LASV entry inh: 16%[46.1 µM]

What do the screens show for `COc1cccc(-c2cc3c(-n4cccc4)ncnc3o2)c1`?
CHX counter: 12; Shiga toxin inh: 43*; MARV entry inh: inconclusive; AMA1-RON2 inh: -1%; LASV entry inh: -29%

How did O=C1c2ccccc2C(=O)N1CCOc1ccccc1Br do in these assays?
CHX counter: 42*; Shiga toxin inh: 73*; MARV entry inh: inconclusive; AMA1-RON2 inh: 17%; LASV entry inh: -25%[46.1 µM]

What do the screens show for `CNc1nc(SCc2ccc(C)cc2)nc2c1CCCC2`?
CHX counter: 37*; Shiga toxin inh: 55*; MARV entry inh: inconclusive; AMA1-RON2 inh: 3%; LASV entry inh: -30%

Results for Cc1cc(C)nc(-n2ncc3c2CC(c2cccc(Cl)c2)CC3=O)n1 (stereo not given) ?
CHX counter: 1; Shiga toxin inh: -14; MARV entry inh: 5.6µM*; AMA1-RON2 inh: 20%; LASV entry inh: inconclusive

Results for CN1CCN(c2ccc(Cl)cc2NC(=O)C2COc3ccccc3O2)CC1 (stereo not given) ?
CHX counter: 0; Shiga toxin inh: 9; MARV entry inh: inconclusive; AMA1-RON2 inh: -8%; LASV entry inh: inconclusive

Results for CC(=O)c1ccc(NC(=O)c2ncn(-c3ccccc3)n2)cc1 ?
MARV entry inh: inconclusive; LASV entry inh: 16%[46.1 µM]

Results for CCn1c(SCC(=O)c2ccccc2)nnc1-c1cccs1 ?
CHX counter: 66*; Shiga toxin inh: 77*; MARV entry inh: 7%; AMA1-RON2 inh: -4%; LASV entry inh: inconclusive

How did Cc1ccc(O)c(NC(=S)NC(=O)/C=C/c2ccccc2)c1 do in these assays?
CHX counter: 5; Shiga toxin inh: 7; AMA1-RON2 inh: 60%

What do the screens show for `FC(F)(F)c1ccc(NC(=S)NC2CCCCC2)cc1`?
CHX counter: 44*; Shiga toxin inh: 82*; MARV entry inh: inconclusive; AMA1-RON2 inh: 12%; LASV entry inh: inconclusive

Results for O=C(Nc1ccccc1)N1CCN(c2ncccn2)CC1 ?
CHX counter: 9; Shiga toxin inh: -3; MARV entry inh: 10%; AMA1-RON2 inh: 10%; LASV entry inh: -14%

What do the screens show for `Cc1ccc(Cl)cc1NC(=O)C1CCN(S(=O)(=O)c2cccc3nonc23)CC1`?
MARV entry inh: 29%[46.1 µM]; LASV entry inh: 11%[46.1 µM]

How did Cc1noc(/C=C/Nc2ccc(F)cc2F)c1[N+](=O)[O-] do in these assays?
CHX counter: 53*; Shiga toxin inh: 141*; MARV entry inh: inconclusive; AMA1-RON2 inh: -14%; LASV entry inh: inconclusive

What do the screens show for `Cn1c(C(=O)N2CCCc3ccccc32)cc2sccc21`?
CHX counter: 26*; Shiga toxin inh: 32; MARV entry inh: inconclusive; AMA1-RON2 inh: -7%; LASV entry inh: 4%

What do the screens show for `O=C(COc1ccccc1)Nc1ccc2c(c1)Cc1cc(NC(=O)COc3ccccc3)ccc1-2`?
CHX counter: -4; Shiga toxin inh: 20; MARV entry inh: -1%; AMA1-RON2 inh: -10%; LASV entry inh: 4%

Results for Cc1ccccc1OCC(=O)Nc1ccc2c(c1)OCCO2 ?
CHX counter: 51*; Shiga toxin inh: 108*; AMA1-RON2 inh: 9%

Results for COc1ccc(CCNC(=O)CCc2c(C)nc3c(c(C)nn3-c3ccccc3)c2C)c(OC)c1 ?
MARV entry inh: -19%[46.1 µM]; LASV entry inh: 7%[46.1 µM]

What do the screens show for `O=C(CCSCc1ccccc1F)N1CCN(c2ccccn2)CC1`?
CHX counter: 28*; Shiga toxin inh: 79*; MARV entry inh: 28%; AMA1-RON2 inh: -3%; LASV entry inh: 28%

Results for COc1ccccc1C(C)NC(=O)Cc1ccc(S(=O)(=O)N2CCOCC2)s1 (stereo not given) ?
MARV entry inh: -11%; AMA1-RON2 inh: 18%; LASV entry inh: 0%[46.1 µM]

How did O=C(NNC(=O)c1cc2ccccc2o1)c1ccc(Cl)cc1 do in these assays?
CHX counter: 0; Shiga toxin inh: -5; MARV entry inh: inconclusive; AMA1-RON2 inh: 11%; LASV entry inh: 5%

How did O=C(Nc1ccc2sccc2c1)c1cccc(N2C(=O)CCC2=O)c1 do in these assays?
CHX counter: 37*; Shiga toxin inh: 92*; MARV entry inh: 30%; AMA1-RON2 inh: 18%; LASV entry inh: 16%

What do the screens show for `CCC(C)NC(=O)c1nn(-c2ccc(C)cc2)nc1CO` (stereo not given)?
MARV entry inh: inconclusive; LASV entry inh: 16%[46.1 µM]

How did C/C(=N\NC(=S)Nc1cccc(C)c1)c1cc2ccccc2o1 do in these assays?
CHX counter: 1; Shiga toxin inh: 3; MARV entry inh: inconclusive; AMA1-RON2 inh: -6%; LASV entry inh: inconclusive

Screening data from PubChem BioAssay.
